Source: PubChem BioAssay (Tox21)
Several values for one entry are separate records, joined by “and”; a condition that tells them apart may be missing. Equal values may be shown once. Inconclusive results are not listed. Entries that show only a call come without a potency. Activity calls are given as the source filed them. Unless noted, calls come from the whole dose curve.

Key:
[1] = biological target: Gonadotropin-releasing hormone receptor (Homo sapiens) (UniProt P30968); experiment: Human gonadotropin-releasing hormone receptor (GnRHR) small molecule agonists, calcium flux assay in GnRHR-HEK293 cells (AID 1920063); note: nearly all actives have a fitted effect of over 35% in size
Gonadotropin-releasing hormone receptor (Homo sapiens), sequence (P30968 whole entry, looked up): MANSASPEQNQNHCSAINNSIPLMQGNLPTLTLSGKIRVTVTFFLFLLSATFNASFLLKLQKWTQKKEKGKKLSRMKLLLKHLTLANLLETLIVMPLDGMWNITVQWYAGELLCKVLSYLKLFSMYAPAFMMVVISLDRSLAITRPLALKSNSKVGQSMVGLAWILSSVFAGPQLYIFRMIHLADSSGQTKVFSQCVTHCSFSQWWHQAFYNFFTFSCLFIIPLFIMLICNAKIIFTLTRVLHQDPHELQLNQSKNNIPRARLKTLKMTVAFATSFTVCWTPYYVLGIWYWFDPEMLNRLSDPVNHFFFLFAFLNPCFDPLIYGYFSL
Procedure, shortened: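 HEK293 cells stably expressing human GnRHR were plated 18 h at 37 °C, loaded with calcium dye 1 h at 37 °C, then given compound in agonist mode; fluorescence (Ex/Em 480/540) read kinetically for 3 min at 1 s intervals.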

[2] = biological target: KiSS-1 receptor (Homo sapiens) (UniProt Q969F8); experiment: Human kisspeptin (KISS1R) small molecule agonists, calcium flux assay in KISS1R-HEK293 cells (AID 1920064; active = well fitted activation curve with a large enough effect in the repeat runs)
KiSS-1 receptor (Homo sapiens), sequence (Q969F8 whole entry, looked up): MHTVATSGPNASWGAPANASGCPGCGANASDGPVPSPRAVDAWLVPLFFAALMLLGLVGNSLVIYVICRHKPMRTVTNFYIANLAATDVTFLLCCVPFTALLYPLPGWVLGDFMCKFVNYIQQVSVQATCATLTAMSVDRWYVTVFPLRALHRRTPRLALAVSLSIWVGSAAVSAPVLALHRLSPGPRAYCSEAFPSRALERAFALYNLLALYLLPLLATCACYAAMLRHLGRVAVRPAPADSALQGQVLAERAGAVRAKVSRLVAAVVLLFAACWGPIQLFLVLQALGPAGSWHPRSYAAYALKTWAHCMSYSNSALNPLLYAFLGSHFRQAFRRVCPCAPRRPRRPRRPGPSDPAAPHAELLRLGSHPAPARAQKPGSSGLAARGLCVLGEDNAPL
Procedure, shortened: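 HEK293 cells stably expressing human KISS1R were plated 18 h at 37 °C, loaded with calcium dye for 1 h at 37 °C, then given compound by pin tool. Fluorescence (Ex/Em 480/540) was read kinetically for 3 min.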

[3] = G protein-coupled receptor (GPCR) small molecule agonists, calcium flux assay: HEK293 wild type cell line counter screen (AID 1920065)
Procedure, shortened: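 Cells were plated and cultured 18 h at 37 C/5% CO2, then loaded with calcium dye for 1 h at 37 C. Compounds in DMSO were pin-transferred in agonist mode, and fluorescence (Ex/Em 480/540) was read kinetically for 3 min at 1 s intervals.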

[4] = p53 small molecule agonists, cell-based qHTS assay with human liver microsomes (AID 1963577)
Procedure, shortened: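 Compounds act here after metabolic activation: human liver microsomes and NADPH, both at 0.5 mg/mL final, were co-added to p53RE-bla cells. Incubation ran 16 h at 37 C, followed by LiveBLAzer detection.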

[5] = p53 small molecule agonists, cell-based qHTS assay with rat liver microsomes (AID 1963578)
Procedure, shortened: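 Read-out is beta-lactamase reporter fluorescence (LiveBLAzer, 2 h, room temperature, dark) in p53RE-bla cells treated 16 h at 37 C with compound, rat liver microsomes and NADPH, both 0.5 mg/mL final.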

[6] = p53 small molecule agonists, cell-based qHTS assay with human liver microsomes: qHTS cell viability counter screen (AID 1963579); note: nearly all actives have a fitted effect of over 45% in size
Procedure, shortened: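 Cells carrying the p53 response-element beta-lactamase reporter are treated for 16 h at 37 C with test compounds in the presence of human liver microsomes and NADPH (both 0.5 mg/mL final); ATP-based CellTiter-Glo luminescence then reports viability.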

[7] = p53 small molecule agonists, cell-based qHTS assay with rat liver microsomes: qHTS cell viability counter screen (AID 1963580); note: nearly all actives have a fitted effect of over 45% in size
Procedure, shortened: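 HCT-116 p53RE-bla, 4,000 cells/well, 5 h pre-incubation; cpd + rat liver microsomes 0.5 mg/mL + NADPH 0.5 mg/mL (final); 16 h, 37 C; CellTiter-Glo, 30 min RT; luminescence.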

[8] = p53 small molecule agonists, cell-based qHTS assay: qHTS cell viability counter screen (AID 1963581); note: nearly all actives have a fitted effect of over 45% in size
Procedure, shortened: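 p53RE-bla HCT-116 cells were exposed to compounds for 16 h at 37 C; after the beta-lactamase FRET read in the same wells, CellTiter-Glo was added and luminescence (intracellular ATP) read after 30 min at room temperature.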

[9] = p53 small molecule agonists, cell-based qHTS assay (AID 1963582; active = well fitted activation curve with a large enough effect in the signal ratio in the repeat runs, not every such curve was filed as active; the % refers to the signal ratio)
Procedure, shortened: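 p53RE-bla beta-lactamase reporter cells rested 5 h at 37 C/5% CO2, then received compounds in DMSO by pin transfer and were incubated 16 h at 37 C. LiveBLAzer B/G FRET substrate was loaded for 2 h at room temperature before fluorescence reading.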

[10] = cAMP Responsive Elements (CRE) small molecule agonists, cell-based qHTS assay (AID 1963590)
Procedure, shortened: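 CRE-bla HEK 293T cells in DMEM with 10% dialyzed FBS, NEAA, pyruvate and 25 mM HEPES were plated 18 h at 37 C/5% CO2, then exposed to compounds in DMSO for 3 h before LiveBLAzer B/G FRET substrate addition.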

[11] = cAMP Responsive Elements (CRE) small molecule antagonists, cell-based qHTS assay (AID 1963591; active = well fitted inhibition curve with a large enough effect in the signal ratio in the repeat runs, not every such curve was filed as active; the % refers to the signal ratio)
Procedure, shortened: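 CRE-bla HEK293T cells were plated 18 h at 37 °C/5% CO2, pinned with compound in DMSO, then stimulated with NKH477 at 0.25 uM final for 3 h. LiveBLAzer B/G FRET substrate was added and plates incubated 2 h at room temperature.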

[12] = biological target: Beta-2 adrenergic receptor (Homo sapiens) (UniProt P07550); experiment: Adrenergic beta2 receptor (ADRB2) small molecule antagonists, cell-based qHTS assay (AID 1963592); note: series mostly up to about 92 µM; nearly all actives have a fitted effect of over 50% in size
Beta-2 adrenergic receptor (Homo sapiens), sequence (P07550 whole entry, looked up): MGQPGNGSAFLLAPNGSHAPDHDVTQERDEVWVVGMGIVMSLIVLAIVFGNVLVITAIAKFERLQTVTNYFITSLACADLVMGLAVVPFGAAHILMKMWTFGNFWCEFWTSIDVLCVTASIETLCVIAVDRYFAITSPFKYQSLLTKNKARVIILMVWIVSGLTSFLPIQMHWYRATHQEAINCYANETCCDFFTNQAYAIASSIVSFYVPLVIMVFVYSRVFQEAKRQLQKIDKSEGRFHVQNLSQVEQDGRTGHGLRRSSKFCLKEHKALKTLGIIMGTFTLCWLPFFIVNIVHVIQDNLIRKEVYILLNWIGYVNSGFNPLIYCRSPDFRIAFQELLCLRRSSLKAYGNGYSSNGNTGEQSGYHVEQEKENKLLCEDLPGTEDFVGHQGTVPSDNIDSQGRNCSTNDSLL
Procedure, shortened: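 Cells (CHO, stable ADRB2 overexpression) incubated 18-20hr at 37C; compounds added from DMSO; agonist mix (1nM isoproterenol, 100uM IBMX, 25uM Ro-20-1724) added; 0.5hr RT; d2-cAMP and anti-cAMP-cryptate added; 1hr RT; 665/615 nm read.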

[13] = biological target: Beta-2 adrenergic receptor (Homo sapiens) (UniProt P07550); experiment: Adrenergic beta2 receptor (ADRB2) small molecule agonists, cell-based qHTS assay (AID 1963593);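 note: CHO cells stably overexpressing human ADRB2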
Procedure, shortened: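 CHO cells stably over-expressing ADRB2 were plated overnight at 37C, then dosed with compounds plus a stimulation mix containing 100uM IBMX and 25uM Ro-20-1724 for 0.5hr at room temperature. cAMP was measured by HTRF competition, 1hr.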

[14] = biological target: D(2) dopamine receptor (Homo sapiens) (UniProt P14416); experiment: Dopamine D2 receptor (DRD2) small molecule agonists, cell-based qHTS assay (AID 1963594); note: nearly all actives have a fitted effect of over 35% in size
D(2) dopamine receptor (Homo sapiens), sequence (P14416 whole entry, looked up): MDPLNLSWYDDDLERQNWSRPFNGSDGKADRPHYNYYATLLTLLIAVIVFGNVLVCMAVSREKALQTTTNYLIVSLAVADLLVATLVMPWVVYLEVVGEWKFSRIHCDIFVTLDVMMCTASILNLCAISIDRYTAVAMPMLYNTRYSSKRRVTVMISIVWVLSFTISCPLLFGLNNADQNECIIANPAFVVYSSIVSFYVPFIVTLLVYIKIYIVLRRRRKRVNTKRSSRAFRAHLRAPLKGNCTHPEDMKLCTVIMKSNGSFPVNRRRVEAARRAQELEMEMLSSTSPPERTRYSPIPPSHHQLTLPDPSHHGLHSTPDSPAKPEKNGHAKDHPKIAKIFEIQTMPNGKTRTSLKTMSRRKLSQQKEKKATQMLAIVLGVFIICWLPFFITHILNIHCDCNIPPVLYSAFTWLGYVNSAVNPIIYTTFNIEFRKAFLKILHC
Procedure, shortened: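 cAMP accumulation in DRD2-HEK293 cells measured by HTRF after 1 h detection; compounds added 10 min before NKH477 (200nM […]) forskolin-analogue stimulation, 30 min at room temperature, with Ro20-1724 present at 0.1 mM final.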

[15] = biological target: D(2) dopamine receptor (Homo sapiens) (UniProt P14416); experiment: Dopamine D2 receptor (DRD2) small molecule antagonists, cell-based qHTS assay (AID 1963595; active = well fitted inhibition curve with a large enough effect in the signal ratio in the repeat runs, with a control signal flat; the % refers to the signal ratio)
Procedure, shortened: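 Antagonist mode in DRD2-HEK293 cells: after compound addition with 0.1 mM Ro20-1724, cells received quinpirole (12 nM) and NKH477 (200 nM) for 30 min at room temperature; HTRF cAMP read after 1 h detection.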

[16] = biological target: 5-hydroxytryptamine receptor 2A (Homo sapiens) (UniProt P28223); experiment: 5-hydroxytryptamine receptor 2A (HTR2A) small molecule antagonists, cell-based qHTS assay (AID 1963586); note: nearly all actives have a fitted effect of over 45% in size
5-hydroxytryptamine receptor 2A (Homo sapiens), sequence (P28223 whole entry, looked up): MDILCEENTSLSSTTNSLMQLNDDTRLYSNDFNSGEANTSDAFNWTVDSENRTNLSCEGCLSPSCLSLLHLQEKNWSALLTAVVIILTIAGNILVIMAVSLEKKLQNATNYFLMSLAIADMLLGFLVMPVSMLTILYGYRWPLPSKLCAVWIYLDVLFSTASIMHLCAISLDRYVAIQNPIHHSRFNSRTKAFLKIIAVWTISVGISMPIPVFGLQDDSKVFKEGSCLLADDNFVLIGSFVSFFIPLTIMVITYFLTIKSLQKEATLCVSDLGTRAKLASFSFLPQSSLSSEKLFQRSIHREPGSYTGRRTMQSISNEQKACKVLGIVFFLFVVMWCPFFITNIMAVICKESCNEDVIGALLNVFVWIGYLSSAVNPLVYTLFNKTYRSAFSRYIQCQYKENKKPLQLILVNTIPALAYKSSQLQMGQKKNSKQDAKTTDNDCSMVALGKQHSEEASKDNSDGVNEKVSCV
Procedure, shortened: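 Antagonist-mode intracellular calcium assay: DOI (4 nM) added after 5 min compound pre-incubation at room temperature to dye-loaded HTR2A-CHO cells. Fluorescence followed for 3 min, sampled every second.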

[17] = biological target: 5-hydroxytryptamine receptor 2A (Homo sapiens) (UniProt P28223); experiment: 5-hydroxytryptamine receptor 2A (HTR2A) small molecule agonists, cell-based qHTS assay (AID 1963587); note: nearly all actives have a fitted effect of over 30% in size; note: potency is the fitted concentration of half-maximal effect
Procedure, shortened: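 Kinetic calcium-flux fluorescence (2 min, 1 sec intervals) after compound addition in agonist mode. HTR2A-CHO cells were cultured 18 h, then dye-loaded 1 h at 37 C.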

[18] = biological target: Muscarinic acetylcholine receptor M1 (Homo sapiens) (UniProt P11229); experiment: Cholinergic receptor muscarinic 1 (CHRM1) small molecule antagonists, cell-based qHTS assay (AID 1963588); note: nearly all actives have a fitted effect of over 40% in size; note: potency is the fitted concentration of half-maximal effect
Muscarinic acetylcholine receptor M1 (Homo sapiens), sequence (P11229 whole entry, looked up): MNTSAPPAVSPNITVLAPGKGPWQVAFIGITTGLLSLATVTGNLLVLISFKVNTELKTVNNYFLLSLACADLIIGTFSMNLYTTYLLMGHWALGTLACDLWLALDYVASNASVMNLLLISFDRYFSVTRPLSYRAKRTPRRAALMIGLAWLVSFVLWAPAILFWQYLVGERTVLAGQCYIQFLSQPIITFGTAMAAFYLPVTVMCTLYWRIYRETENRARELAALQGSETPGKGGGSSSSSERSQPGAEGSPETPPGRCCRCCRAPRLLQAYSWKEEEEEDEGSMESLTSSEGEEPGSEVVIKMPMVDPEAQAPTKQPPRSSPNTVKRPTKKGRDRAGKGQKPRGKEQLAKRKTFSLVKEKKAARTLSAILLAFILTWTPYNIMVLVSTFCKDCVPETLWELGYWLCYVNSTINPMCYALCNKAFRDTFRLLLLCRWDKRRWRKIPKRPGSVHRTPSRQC
Procedure, shortened: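 CHRM1-CHO calcium-flux assay, antagonist mode. Cells were seeded 18 h, dye-loaded 1 h at 37 C and given compound for 5 min at RT, then acetylcholine was added at 50nM. FDSS fluorescence was read 3 min; 15 concentrations, three runs.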

[19] = biological target: Muscarinic acetylcholine receptor M1 (Homo sapiens) (UniProt P11229); experiment: Cholinergic receptor muscarinic 1 (CHRM1) small molecule agonists, cell-based qHTS assay (AID 1963589); note: nearly all actives have a fitted effect of over 35% in size; note: potency is the fitted concentration of half-maximal effect
Procedure, shortened: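 CHO cells stably expressing human CHRM1, seeded 18 h at 37 C/5% CO2, dye-loaded 1 h at 37 C, then given compound in agonist mode; intracellular calcium fluorescence read kinetically at 1 s intervals. Fifteen concentrations, three independent runs.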

| SMILES | Potency [1] | Potency [2] | Potency [3] | Potency [4] | Potency [5] | Potency [6] | Potency [7] | Potency [8] | Potency [9] | Potency [10] | Potency [11] | Potency [12] | Potency [13] | Potency [14] | Potency [15] | Potency [16] | Potency [17] | Potency [18] | Potency [19] |
| --- | --- | --- | --- | --- | --- | --- | --- | --- | --- | --- | --- | --- | --- | --- | --- | --- | --- | --- | --- |
| C[C@]12C=CC(=O)C=C1CC[C@H]1[C@@H]3C[C@@H](O)[C@](O)(C(=O)CO)[C@@]3(C)C[C@H](O)[C@@]12F | inactive | inactive | inactive | inactive | inactive | inactive | inactive | inactive | inactive | inactive | inactive | inactive | inactive | inactive | inactive |  |  |  |  |
| CCN1CCCC1=O | inactive | inactive | inactive | inactive | inactive |  | inactive | inactive |  | inactive | inactive | inactive | inactive | inactive | inactive | inactive | inactive | inactive | inactive |
| Brc1ccc(Br)c(Br)c1 | inactive | inactive | inactive | inactive | inactive | inactive | inactive | inactive |  | inactive | inactive | inactive |  | inactive | inactive | inactive | inactive | inactive |  |
| C=C(C)CC(C)(C)C | inactive | inactive | inactive | inactive | inactive | inactive | inactive |  | inactive | inactive | inactive | inactive | inactive | inactive | inactive | inactive | inactive | inactive | inactive |
| CC(O)CO (centres undefined) | inactive | inactive | inactive | inactive | inactive | inactive | inactive | inactive | inactive | inactive | inactive | inactive | inactive | inactive | inactive |  |  |  |  |
| Nc1ccc(S(N)(=O)=O)cc1 | inactive | inactive | inactive |  |  |  |  |  | inactive | inactive | inactive | inactive | inactive | inactive | inactive |  |  |  |  |
| c1ccc2scnc2c1 | inactive | inactive | inactive | inactive | inactive | inactive | inactive | inactive | inactive | inactive | inactive | inactive |  | inactive | inactive | inactive | inactive | inactive |  |
| CCCCC(CC)COC(=O)CS (centres undefined) | inactive | inactive | inactive | inactive | inactive | inactive | inactive | inactive | inactive | inactive | inactive | inactive |  | inactive | inactive | inactive | inactive | inactive | inactive |
| COCN(COC)c1nc(N(COC)COC)nc(N(COC)COC)n1 | inactive | inactive | inactive | inactive | inactive | inactive | inactive | inactive | inactive | inactive | inactive | inactive |  | inactive | inactive | inactive | inactive | inactive | inactive |
| CCCCCCCCCCCCCC[N+](C)(C)C |  | inactive | inactive | inactive | inactive | inactive | inactive | inactive | inactive |  |  | inactive | inactive | inactive | inactive |  | 48.9 µM (active) | 941 nM (active) and 818 nM (active) | 10.7 µM (active) |
| O=c1ccc2ccccc2o1 | inactive | inactive | inactive | inactive | inactive | inactive | inactive | inactive | inactive |  | inactive | inactive | inactive |  |  |  |  |  |  |
| C=C(C)C(=O)OCC(CC)(COC(=O)C(=C)C)COC(=O)C(=C)C | inactive | inactive | inactive | inactive | inactive | inactive | inactive | inactive | inactive |  |  | inactive |  | inactive |  | inactive |  |  | inactive |
| C1COCCN1 | inactive | inactive | inactive | inactive | inactive | inactive | inactive | inactive | inactive | inactive | inactive |  | inactive | inactive | inactive | inactive |  | inactive | inactive |
| Cc1ccccc1C(OCCN(C)C)c1ccccc1 (centres undefined) | inactive | inactive | inactive | inactive | inactive | inactive | inactive |  |  | inactive | inactive | inactive |  | inactive | inactive |  |  |  |  |
| Cc1ccc(S(=O)(=O)N=C=O)cc1 | inactive | inactive | inactive | inactive |  | inactive | inactive | inactive |  | inactive | inactive | inactive |  | inactive | inactive | inactive | inactive | inactive | inactive |
| CC(=O)[C@H]1CC[C@H]2[C@@H]3CC=C4C[C@@H](O)CC[C@]4(C)[C@H]3CC[C@]12C | inactive | inactive | inactive |  | inactive | inactive |  | inactive | inactive | inactive | inactive | inactive | inactive | inactive | inactive | inactive | inactive | inactive |  |
| CN/C(=C\[N+](=O)[O-])NCCSCc1csc(CN(C)C)n1 | inactive | inactive | inactive | inactive | inactive | inactive | inactive |  | inactive | inactive | inactive | inactive | inactive | inactive | inactive |  |  |  |  |
